Assay results published in the supplement of paper PMC11732987, “Enantioselective OTUD7B fragment discovery through chemoproteomics screening and high-throughput optimisation” (Communications Chemistry, 2025).

Key:
Experiment in all cases: log2 ratio of Biotin-Ahx-Ub-VS probe labelling (fragment/DMSO); higher = less target engagement (more negative = stronger competition), active = hit call of the paper (q ≤ 0.05, log2 ratio ≤ -1)
Conditions in all cases: compound concentration: 200 uM; treatment time: 3 h
[1] = molecular target: USP9X (UniProt Q93008)
USP9X, sequence (Q93008 whole entry, the tested form may be a part): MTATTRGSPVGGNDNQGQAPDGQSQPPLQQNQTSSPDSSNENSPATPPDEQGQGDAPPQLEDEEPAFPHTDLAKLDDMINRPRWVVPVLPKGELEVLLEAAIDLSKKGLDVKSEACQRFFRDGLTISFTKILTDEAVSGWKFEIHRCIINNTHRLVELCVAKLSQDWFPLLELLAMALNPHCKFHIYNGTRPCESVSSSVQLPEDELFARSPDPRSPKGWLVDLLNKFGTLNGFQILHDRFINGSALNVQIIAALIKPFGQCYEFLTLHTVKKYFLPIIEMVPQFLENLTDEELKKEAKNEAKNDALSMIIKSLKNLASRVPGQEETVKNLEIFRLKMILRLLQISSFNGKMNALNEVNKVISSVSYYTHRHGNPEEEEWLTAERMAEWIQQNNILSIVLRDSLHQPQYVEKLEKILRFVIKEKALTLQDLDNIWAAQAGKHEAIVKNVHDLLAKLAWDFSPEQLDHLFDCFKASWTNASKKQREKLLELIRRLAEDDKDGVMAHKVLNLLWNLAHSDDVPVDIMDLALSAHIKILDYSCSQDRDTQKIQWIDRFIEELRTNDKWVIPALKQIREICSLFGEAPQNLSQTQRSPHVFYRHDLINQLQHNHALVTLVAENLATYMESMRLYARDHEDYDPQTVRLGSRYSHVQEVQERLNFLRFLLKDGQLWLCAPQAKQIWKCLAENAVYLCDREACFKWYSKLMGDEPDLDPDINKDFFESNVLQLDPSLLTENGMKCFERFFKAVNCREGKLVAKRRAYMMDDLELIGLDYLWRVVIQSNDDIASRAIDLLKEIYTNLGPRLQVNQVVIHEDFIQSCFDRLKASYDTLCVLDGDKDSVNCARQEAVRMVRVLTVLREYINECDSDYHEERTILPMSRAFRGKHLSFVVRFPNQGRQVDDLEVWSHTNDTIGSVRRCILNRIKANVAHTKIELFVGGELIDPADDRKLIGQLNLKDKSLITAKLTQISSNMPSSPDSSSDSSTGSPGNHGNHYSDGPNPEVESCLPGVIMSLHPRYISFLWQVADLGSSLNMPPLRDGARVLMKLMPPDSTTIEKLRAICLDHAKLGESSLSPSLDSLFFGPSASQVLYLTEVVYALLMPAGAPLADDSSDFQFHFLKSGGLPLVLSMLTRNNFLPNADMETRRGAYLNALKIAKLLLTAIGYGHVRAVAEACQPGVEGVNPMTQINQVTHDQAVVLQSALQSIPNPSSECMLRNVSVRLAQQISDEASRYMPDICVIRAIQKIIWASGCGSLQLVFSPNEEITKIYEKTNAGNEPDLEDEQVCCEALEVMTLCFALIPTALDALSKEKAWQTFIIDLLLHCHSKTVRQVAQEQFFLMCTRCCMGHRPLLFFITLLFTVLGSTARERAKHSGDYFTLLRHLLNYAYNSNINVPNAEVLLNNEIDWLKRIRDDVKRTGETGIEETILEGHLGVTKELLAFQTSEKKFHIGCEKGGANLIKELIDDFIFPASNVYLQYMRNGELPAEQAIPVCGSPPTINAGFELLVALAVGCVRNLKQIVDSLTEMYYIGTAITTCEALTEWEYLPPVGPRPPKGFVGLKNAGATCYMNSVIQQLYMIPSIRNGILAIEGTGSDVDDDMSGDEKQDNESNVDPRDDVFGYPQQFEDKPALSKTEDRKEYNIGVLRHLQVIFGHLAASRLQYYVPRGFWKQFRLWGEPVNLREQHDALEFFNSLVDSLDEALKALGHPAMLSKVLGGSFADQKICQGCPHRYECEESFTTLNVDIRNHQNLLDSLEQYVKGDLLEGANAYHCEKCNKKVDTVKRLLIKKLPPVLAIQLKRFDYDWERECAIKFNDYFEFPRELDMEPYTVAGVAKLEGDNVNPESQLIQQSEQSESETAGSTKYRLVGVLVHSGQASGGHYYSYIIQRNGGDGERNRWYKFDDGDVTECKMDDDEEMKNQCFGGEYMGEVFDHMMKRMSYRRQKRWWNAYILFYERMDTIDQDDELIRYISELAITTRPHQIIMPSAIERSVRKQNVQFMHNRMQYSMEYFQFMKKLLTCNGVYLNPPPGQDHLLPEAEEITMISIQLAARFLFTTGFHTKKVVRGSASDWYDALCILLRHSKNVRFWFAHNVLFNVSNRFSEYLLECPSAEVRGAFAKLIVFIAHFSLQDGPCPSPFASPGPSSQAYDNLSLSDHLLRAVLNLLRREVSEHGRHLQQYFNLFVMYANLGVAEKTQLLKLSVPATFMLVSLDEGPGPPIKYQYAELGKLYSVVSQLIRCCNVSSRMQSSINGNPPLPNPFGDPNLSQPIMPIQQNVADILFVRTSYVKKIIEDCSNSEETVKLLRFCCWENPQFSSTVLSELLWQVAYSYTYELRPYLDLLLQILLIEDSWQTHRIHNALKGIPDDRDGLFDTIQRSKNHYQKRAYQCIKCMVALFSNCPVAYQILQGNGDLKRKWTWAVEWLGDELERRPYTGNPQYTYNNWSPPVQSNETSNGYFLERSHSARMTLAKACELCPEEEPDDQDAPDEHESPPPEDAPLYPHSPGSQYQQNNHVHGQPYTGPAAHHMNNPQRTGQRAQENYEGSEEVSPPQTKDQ
In short: (§1)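 In triplicate, 495 µg of HEK293T lysate per sample was incubated with fragment at 200 µM or vehicle for 3 h. Biotin-Ahx-Ub-VS was then added to 0.5 µM final for 1 h, and labelled DUBs were captured with NeutrAvidin, digested with LysC and trypsin, and measured by diaPASEF LC-MS/MS. Data are average log2 fragment/vehicle ratios by unpaired t-test from global-median-normalised Spectronaut label-free quantities, restricted to proteins with ≥2 unique peptides.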

[2] = molecular target: UniProt O00487
UniProt O00487, sequence (O00487 whole entry): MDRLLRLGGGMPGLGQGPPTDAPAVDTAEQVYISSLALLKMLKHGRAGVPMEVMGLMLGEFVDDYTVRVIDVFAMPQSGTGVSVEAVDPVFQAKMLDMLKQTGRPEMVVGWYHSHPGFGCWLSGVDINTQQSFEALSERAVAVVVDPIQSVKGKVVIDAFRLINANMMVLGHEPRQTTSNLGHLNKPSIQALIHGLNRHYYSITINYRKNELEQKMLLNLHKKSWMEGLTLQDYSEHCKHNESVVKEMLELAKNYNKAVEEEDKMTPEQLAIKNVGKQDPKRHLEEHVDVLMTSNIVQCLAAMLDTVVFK
In short: as §1

[3] = molecular target: UniProt O00507
In short: as §1

[4] = molecular target: UniProt P51784
UniProt P51784, sequence (P51784 whole entry): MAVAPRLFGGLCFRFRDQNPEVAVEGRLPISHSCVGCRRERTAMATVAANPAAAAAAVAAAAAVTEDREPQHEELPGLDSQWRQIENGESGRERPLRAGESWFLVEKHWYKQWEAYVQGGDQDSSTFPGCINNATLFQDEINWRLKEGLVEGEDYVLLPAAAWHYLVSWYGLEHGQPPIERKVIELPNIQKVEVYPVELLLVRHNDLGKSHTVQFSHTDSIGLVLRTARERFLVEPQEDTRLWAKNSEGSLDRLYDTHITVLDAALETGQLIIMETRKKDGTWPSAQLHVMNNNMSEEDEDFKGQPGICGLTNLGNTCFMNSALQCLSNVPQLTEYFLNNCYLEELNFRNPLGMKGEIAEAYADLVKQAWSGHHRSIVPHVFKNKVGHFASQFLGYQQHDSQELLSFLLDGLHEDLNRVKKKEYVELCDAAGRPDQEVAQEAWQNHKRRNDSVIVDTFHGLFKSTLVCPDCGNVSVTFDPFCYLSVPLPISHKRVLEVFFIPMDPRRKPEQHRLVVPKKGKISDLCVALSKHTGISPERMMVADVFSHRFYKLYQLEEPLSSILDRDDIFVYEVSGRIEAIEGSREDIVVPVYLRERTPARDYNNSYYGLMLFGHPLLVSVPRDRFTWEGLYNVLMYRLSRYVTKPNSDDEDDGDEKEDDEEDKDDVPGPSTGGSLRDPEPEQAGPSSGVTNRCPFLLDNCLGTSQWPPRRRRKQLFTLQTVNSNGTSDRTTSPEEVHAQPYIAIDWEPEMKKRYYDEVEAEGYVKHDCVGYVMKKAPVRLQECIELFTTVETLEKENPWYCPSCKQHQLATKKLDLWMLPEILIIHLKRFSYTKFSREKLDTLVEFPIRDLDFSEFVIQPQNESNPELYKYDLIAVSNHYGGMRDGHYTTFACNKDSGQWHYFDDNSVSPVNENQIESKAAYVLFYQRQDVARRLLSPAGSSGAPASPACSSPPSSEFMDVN
In short: as §1

[5] = molecular target: T1, UniProt Q5T2D3
T1 sequence (whole entry): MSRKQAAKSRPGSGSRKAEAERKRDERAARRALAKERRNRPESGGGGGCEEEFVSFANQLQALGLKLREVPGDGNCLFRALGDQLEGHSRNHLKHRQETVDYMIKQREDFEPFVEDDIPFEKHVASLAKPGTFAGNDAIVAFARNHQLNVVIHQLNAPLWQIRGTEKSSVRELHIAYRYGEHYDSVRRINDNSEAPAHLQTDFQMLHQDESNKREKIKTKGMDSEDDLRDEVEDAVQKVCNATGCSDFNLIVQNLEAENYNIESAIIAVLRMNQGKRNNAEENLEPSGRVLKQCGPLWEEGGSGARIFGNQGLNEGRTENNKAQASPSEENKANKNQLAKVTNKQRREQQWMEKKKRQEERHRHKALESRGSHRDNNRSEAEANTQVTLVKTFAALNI
In short: as §1

[6] = molecular target: T2, UniProt Q8TE49
T2 sequence (whole entry): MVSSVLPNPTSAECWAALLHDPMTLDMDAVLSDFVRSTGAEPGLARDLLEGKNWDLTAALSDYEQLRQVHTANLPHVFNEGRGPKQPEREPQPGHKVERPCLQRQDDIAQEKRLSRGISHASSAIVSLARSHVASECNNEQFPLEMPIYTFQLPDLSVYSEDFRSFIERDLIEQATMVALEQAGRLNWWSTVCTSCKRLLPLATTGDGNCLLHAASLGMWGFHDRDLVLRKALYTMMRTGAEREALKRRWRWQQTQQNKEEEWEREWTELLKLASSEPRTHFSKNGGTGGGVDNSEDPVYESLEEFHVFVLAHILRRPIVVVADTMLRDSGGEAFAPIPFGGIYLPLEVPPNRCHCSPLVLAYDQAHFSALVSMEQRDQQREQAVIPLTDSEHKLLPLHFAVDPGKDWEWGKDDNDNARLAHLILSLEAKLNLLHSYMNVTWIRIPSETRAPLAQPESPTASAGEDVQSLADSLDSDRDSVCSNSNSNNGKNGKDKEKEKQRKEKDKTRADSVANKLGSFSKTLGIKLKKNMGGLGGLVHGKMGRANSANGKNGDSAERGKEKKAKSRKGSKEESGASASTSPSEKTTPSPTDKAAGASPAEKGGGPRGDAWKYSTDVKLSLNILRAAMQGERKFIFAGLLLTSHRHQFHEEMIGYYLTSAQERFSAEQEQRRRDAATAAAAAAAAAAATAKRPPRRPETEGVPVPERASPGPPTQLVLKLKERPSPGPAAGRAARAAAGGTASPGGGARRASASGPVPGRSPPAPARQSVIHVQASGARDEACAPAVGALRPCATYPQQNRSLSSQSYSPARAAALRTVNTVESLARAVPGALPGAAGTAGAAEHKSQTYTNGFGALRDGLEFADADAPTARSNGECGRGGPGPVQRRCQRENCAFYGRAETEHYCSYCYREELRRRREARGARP
In short: as §1

[7] = molecular target: T3, UniProt Q9P2H5
T3 sequence (whole entry): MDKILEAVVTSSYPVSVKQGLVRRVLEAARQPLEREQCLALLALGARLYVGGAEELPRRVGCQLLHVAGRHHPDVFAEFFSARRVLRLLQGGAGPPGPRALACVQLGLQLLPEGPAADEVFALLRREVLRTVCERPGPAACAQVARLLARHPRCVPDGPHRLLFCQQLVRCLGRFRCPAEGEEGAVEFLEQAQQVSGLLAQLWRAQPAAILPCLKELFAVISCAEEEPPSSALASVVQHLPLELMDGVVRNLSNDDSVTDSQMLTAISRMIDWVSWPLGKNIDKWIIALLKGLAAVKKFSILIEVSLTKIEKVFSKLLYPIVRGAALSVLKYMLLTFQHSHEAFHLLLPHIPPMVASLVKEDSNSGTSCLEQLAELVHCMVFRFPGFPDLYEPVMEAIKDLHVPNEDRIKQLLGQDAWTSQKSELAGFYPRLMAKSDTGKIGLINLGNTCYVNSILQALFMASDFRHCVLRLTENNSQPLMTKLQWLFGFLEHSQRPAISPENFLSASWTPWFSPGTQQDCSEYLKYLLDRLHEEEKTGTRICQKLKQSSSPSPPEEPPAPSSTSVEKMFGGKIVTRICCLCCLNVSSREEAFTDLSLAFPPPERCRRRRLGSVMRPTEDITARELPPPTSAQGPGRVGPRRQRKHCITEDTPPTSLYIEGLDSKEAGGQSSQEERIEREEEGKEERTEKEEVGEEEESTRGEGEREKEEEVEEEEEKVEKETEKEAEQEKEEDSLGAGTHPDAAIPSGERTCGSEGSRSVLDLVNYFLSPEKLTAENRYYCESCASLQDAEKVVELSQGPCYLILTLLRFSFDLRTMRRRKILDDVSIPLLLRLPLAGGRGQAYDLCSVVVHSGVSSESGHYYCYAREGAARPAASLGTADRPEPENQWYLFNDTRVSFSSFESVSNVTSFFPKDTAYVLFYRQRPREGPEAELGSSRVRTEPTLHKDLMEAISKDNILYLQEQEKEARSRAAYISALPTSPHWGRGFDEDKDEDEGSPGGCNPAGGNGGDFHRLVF
In short: as §1

[8] = molecular target: T4, UniProt Q9UGI0
T4 sequence (whole entry): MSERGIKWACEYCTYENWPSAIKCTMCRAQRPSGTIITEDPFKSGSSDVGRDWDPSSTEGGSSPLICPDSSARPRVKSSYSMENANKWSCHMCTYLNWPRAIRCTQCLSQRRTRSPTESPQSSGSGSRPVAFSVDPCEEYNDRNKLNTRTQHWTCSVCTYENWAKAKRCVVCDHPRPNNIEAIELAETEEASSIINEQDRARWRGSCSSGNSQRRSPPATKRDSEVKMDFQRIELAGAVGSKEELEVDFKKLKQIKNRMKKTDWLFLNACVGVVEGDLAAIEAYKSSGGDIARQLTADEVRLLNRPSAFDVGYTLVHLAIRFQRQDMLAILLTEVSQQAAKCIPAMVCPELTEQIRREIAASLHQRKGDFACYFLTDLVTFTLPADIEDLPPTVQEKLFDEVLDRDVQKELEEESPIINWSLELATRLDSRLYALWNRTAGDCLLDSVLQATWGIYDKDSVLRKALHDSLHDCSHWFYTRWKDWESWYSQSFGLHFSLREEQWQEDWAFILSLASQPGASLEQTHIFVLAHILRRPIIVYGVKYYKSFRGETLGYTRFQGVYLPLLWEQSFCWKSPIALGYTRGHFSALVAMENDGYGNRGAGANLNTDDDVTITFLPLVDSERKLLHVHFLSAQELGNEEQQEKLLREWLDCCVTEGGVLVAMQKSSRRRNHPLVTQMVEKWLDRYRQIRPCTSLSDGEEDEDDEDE
In short: as §1

[9] = molecular target: T5, YOD1 (UniProt Q5VVQ6)
T5 sequence (whole entry): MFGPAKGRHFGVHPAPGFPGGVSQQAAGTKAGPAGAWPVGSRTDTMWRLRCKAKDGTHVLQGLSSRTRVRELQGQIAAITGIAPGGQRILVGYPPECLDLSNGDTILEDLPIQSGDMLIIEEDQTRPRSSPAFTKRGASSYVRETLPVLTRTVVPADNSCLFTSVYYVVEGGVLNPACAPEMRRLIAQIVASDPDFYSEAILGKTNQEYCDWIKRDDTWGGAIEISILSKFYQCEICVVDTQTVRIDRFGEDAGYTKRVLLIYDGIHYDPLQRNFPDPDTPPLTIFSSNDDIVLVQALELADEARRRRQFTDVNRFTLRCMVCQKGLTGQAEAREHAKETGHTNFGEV
In short: as §1

Measured: log2 ratio of Biotin-Ahx-Ub-VS probe labelling

O=C(CCl)N1CCC(OCc2ccccc2F)CC1
inactive: [1] -0.0279 | [2] 0.075 | [3] -0.226 | [4] 0.146 | [5] -0.173 | [6] -0.355 | [7] 0.097 | [8] -0.394 | [9] 0.135
